Measured values taken from PubChem BioAssay (Tox21).
Results filed as inconclusive are left out. Entries that show only a call come without a potency. Calls of active or inactive are those of the source. Calls follow the shape of the full dose curve.

What was measured:
[1] = biological target: Acetylcholinesterase (Homo sapiens) (UniProt P22303); assay: Acetylcholinesterase (AChE) small molecule antagonists: colormetric cell-based qHTS assay (AID 1347395); also: nearly all actives have a fitted effect of over 30% in size; also: potency is read from the fitted curve at half-maximal effect
Sequence of Acetylcholinesterase (Homo sapiens) (P22303 whole entry, looked up): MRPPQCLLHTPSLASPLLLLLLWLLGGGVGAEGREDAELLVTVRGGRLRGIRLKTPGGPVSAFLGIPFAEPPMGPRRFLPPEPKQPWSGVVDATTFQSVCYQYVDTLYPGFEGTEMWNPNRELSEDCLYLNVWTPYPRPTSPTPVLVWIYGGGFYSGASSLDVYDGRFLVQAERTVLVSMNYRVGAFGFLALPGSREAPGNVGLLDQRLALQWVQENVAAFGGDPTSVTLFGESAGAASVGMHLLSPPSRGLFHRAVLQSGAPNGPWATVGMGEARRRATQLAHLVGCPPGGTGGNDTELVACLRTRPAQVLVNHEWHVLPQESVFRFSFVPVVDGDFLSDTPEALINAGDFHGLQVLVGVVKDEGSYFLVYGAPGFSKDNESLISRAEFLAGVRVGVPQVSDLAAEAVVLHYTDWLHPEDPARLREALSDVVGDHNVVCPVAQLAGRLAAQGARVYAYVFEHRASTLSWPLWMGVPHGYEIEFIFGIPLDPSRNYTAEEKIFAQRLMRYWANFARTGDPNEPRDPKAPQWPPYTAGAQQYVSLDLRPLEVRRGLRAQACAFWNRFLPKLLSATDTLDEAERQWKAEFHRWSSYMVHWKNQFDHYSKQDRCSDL
Summary of the method: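 Endogenous AChE of human neuroblastoma SH-SY5Y cells was measured with an Ellman-type DTNB/acetylthiocholine mix. Compound pretreatment lasted 30 min at 37 C; substrate reaction ran 90 min at 37 C.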

[2] = biological target: Acetylcholinesterase (Homo sapiens) (UniProt P22303); assay: Acetylcholinesterase (AChE) small molecule antagonists: enzyme-based qHTS assay (AID 1347397); settings: Potency: AChE enzyme activity inhibition; outcome: AChE enzyme activity inhibition; also: nearly all actives have a fitted effect of over 55% in size; also: potency is read from the fitted curve at half-maximal effect
Summary of the method: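 rhAChE 50 mU/mL (dispensed) + cpd or DMSO, 30 min RT; add DTNB/acetylthiocholine cocktail, 10 min RT; colorimetric thiocholine readout. qHTS, 1536-well format.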

[3] = biological target: Acetylcholinesterase (Homo sapiens) (UniProt P22303); assay: Acetylcholinesterase (AChE) small molecule antagonists: fluorescence cell-based qHTS assay (AID 1347398); settings: Potency: AChE activity; outcome: AChE activity; also: nearly all actives have a fitted effect of over 50% in size; also: potency is read from the fitted curve at half-maximal effect
Summary of the method: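 Read-out is Thiolite Green fluorescence at Ex/Em = 490/520 nm, formed by reaction with thiocholine released when cellular AChE in SH-SY5Y cells hydrolyzes acetylthiocholine. Compounds were preincubated 30 min at 37 C before substrate.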

[4] = biological target: Acetylcholinesterase (Homo sapiens) (UniProt P22303); assay: Acetylcholinesterase (AChE) small molecule antagonists: enzyme-based qHTS assay with human liver microsomes (AID 1347399); settings: Potency: qHTS inhibition; outcome: qHTS inhibition; also: nearly all actives have a fitted effect of over 60% in size
Summary of the method: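 Recombinant human AChE (50 mU/mL in the enzyme mix) and human liver microsomes (0.25 mg/mL final) were preincubated with compound and NADPH (0.25 mg/mL final) for 30 min at 37 C. Acetylthiocholine/DTNB was then added; thiocholine was read colorimetrically after 10 min at room temperature.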

| SMILES | Potency [1] | Potency [2] | Potency [3] | Potency [4] |
| --- | --- | --- | --- | --- |
| C1COC1 | inactive | inactive | inactive | inactive |
| CCCCCCCCCCCC(=O)[O][Sn]([CH2]CCC)([CH2]CCC)[O]C(=O)CCCCCCCCCCC | inactive | inactive | inactive | inactive |
| Cc1ccc(N)nc1 | inactive | inactive | inactive | inactive |
| CC(=O)NC(Cc1ccccc1)C(=O)O (stereo not drawn) | inactive | inactive | inactive | inactive |
| CO[Si](CCCNc1ccccc1)(OC)OC | inactive | inactive | inactive | inactive |
| COc1cc(N)ccc1C | inactive | inactive | inactive | inactive |
| CC(=O)Nc1cccc(N)c1 | inactive | inactive | inactive | inactive |
| COc1cc(OC)c2ccc(=O)oc2c1 | inactive | inactive | inactive | inactive |
| CCOC(=O)OC(=O)OCC | inactive | inactive | inactive | inactive |
| CC(C)(C)C(=O)OCOC(=O)C1N2C(=O)CC2S(=O)(=O)C1(C)C (stereo not drawn) | inactive | inactive | inactive | inactive |
| Cc1ccc(Cl)cc1Cl | inactive | inactive | inactive | inactive |
| Nc1c(Br)cc([N+](=O)[O-])cc1Br | inactive | inactive | inactive | inactive |
| N#Cc1ccc(C2CCCc3cncn32)cc1 (stereo not drawn) | inactive | inactive | inactive | inactive |
| C=C(C)C(=O)OCC | inactive | inactive | inactive | inactive |
| Cc1cncc(C)c1 | inactive | inactive | inactive | inactive |
| Nc1ncnc2c1ncn2[C@H]1CC[C@@H](CO)O1 | inactive | inactive | inactive | inactive |
| O=C1CCCc2c1cc1ccc3cccc4ccc2c1c34 | inactive | inactive | inactive | inactive |
| Cc1c(C)c2c(c(C)c1OC(=O)CCC(=O)O)CC[C@@](C)(CCC[C@H](C)CCC[C@H](C)CCCC(C)C)O2 | inactive | inactive | inactive | inactive |
| C=CCCCC | inactive | inactive | inactive | inactive |
| Cc1nc(-c2ccc3c(c2)CCN(CCC2CCC(NC(=O)/C=C/c4ccc(F)cc4)CC2)CC3)no1 (stereo not drawn) | inactive | inactive | inactive | inactive |
| CC(C)(C)C(=O)Oc1ccc(S(=O)(=O)Nc2ccccc2C(=O)NCC(=O)O)cc1 | inactive | inactive | inactive | inactive |

| SMILES | Potency [1] | Potency [2] | Potency [3] | Potency [4] |
| --- | --- | --- | --- | --- |
| COc1ccc(Cl)cc1C | inactive | inactive | inactive | inactive |
| COc1ccc(COC=O)cc1 | inactive | inactive | inactive | inactive |
| CN(C)c1ccc(C=O)cc1 | inactive | inactive | inactive | inactive |
| C[C@@H]1C[C@H]2[C@@H]3CCC4=CC(=O)C=C[C@]4(C)[C@@]3(Cl)[C@@H](O)C[C@]2(C)[C@@]1(OC(=O)c1ccco1)C(=O)CCl | inactive | inactive | inactive | inactive |
| C=CCOCC(O)CO (stereo not drawn) | inactive | inactive | inactive | inactive |
| Oc1ccc(Cl)cc1C1CCCC1 | inactive | inactive | inactive | inactive |
| Cc1ccc2c(c1[N+](=O)[O-])C(=O)c1ccccc1C2=O | 0.781 µM (active) | 1.39 µM (active) | 0.392 µM (active) | inactive |
| CCCCCCCCCC(=O)N(C)C | inactive | inactive | inactive | inactive |
| NC(=S)N/N=C/c1cccnc1 | inactive | inactive | inactive | inactive |
| O=C1OC(=O)c2cc(Oc3ccc4c(c3)C(=O)OC4=O)ccc21 | inactive | inactive | inactive | inactive |
| Clc1cccnc1 | inactive | inactive | inactive | inactive |
| CCCCCCC(=O)OCC | inactive | inactive | inactive | inactive |
| Cc1cscn1 | inactive | inactive | inactive | inactive |
| Cc1[nH]cnc1-c1ccc(Cl)cc1 | inactive | inactive | inactive | inactive |
| NC(=O)NS(=O)(=O)c1ccc(Cl)cc1 | inactive | inactive | inactive | inactive |
| CCCCCCCCCCCCN(CCCCCCCCCCCC)CCCCCCCCCCCC | inactive | inactive | inactive | inactive |
| CCOc1ccc(N)c([N+](=O)[O-])c1 | inactive | inactive | inactive | inactive |
| Cc1cnc(NS(=O)(=O)c2ccc(N)cc2)nc1 | inactive | inactive | inactive | inactive |
| NC1CCN(c2nc3c(cc2F)c(=O)c(C(=O)O)cn3-c2ccc(F)cc2F)C1 (stereo not drawn) | inactive | inactive | inactive | inactive |
| C=C(C)C(=O)OCCOCCOC(=O)C(=C)C | inactive | inactive | inactive | inactive |
| C=CC(=O)OCC1CCCO1 (stereo not drawn) | inactive | inactive | inactive | inactive |
